D2 ag-1 = agonists of human D2 dopamine receptor; activation, % at 2 µM; P14416; HEK293 T-REx D2 cells, calcium flux agonist mode; actives 0.53% (n = 340,000);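 active means activation over 3 SD above normal in the single-dose calcium agonist read, cut at about 30% in these data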; further: 0% is about no effect
Target sequence (P14416 whole entry, looked up): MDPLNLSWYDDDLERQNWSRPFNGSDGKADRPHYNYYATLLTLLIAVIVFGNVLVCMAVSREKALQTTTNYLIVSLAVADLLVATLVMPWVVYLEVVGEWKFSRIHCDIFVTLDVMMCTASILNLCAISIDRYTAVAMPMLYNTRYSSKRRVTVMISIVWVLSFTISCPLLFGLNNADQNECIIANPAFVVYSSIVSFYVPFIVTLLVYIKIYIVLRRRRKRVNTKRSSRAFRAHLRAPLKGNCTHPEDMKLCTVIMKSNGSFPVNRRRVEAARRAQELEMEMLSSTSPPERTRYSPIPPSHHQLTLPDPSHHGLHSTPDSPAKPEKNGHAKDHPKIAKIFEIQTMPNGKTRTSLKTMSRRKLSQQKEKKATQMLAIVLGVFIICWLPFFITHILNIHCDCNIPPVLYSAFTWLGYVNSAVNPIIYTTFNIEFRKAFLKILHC
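Agonism is scored from calcium flux in a force-coupled, inducible HEK293 cell line expressing D2, read kinetically for 180 s after compound addition against dopamine controls.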
D2 ag-2 = human D2 receptor agonism in beta-arrestin assay. DiscoveRx PathHunter D2 beta-arrestin, luminescence, 90 min; 100% = 57 uM dopamine signal. activation, % (no concentration beside the values). P14416. actives 0.084% (n = 360,000); in the data active means activation above about 40%; inconclusive means between about 15% and that limit
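Agonist mode: compounds alone added to overnight-plated D2 PathHunter cells for 90 min at 37 C, with 57 uM final dopamine (EC100) defining full response. Beta-arrestin recruitment detected by chemiluminescent reagent, read after 1 h at ambient temperature.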
D2 PAM-1 = D2 dopamine receptor (human) potentiation; P14416; HEK293 T-REx D2, calcium flux, EC20 dopamine potentiation; potentiation, % at 10 µM; actives 0.34% (n = 340,000);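 active means potentiation over 3 SD above the plate norm, cut at about 30% in these data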; further: 0% is about no effect
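Tetracycline-induced HEK293 T-REx cells force-coupled to calcium signalling expressed D2; compounds were pin-added after a 10 s baseline, read kinetically 180 s, then an EC20 dopamine challenge followed with a further 180 s calcium read.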
D2 antag = antagonists of human D2 dopamine receptor; actives 2% (n = 340,000); inhibition, % at 10 µM; HEK293 TREx D2 cells, calcium flux, dopamine EC80; P14416; in the data active means inhibition above about 30%; inactive means below that, where a call was filed; further: 0% is about no effect
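Overnight-induced (tetracycline, 30 C) HEK293 T-REx cells carrying force-coupled D2 receive a no-wash calcium dye, then compound, then EC80 dopamine at 180 s; signals are read kinetically throughout.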
D2 PAM-2 = positive allosteric modulators of human D2 dopamine receptor | DiscoveRx D2 beta-arrestin cells, luminescence, 90 min; 100% = 57 uM dopamine signal | potentiation, % (concentration not given with the values) | actives 0.23% (n = 360,000) | AID 624464; in the data active means potentiation above about 50%; inconclusive means mostly about 30% to 49%
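PathHunter D2 cells, attached overnight at 37 deg C, received compound in DMSO plus dopamine at EC20 (50 nM final) for 90 min at 37 deg C. Beta-arrestin recruitment was read as luminescence after 1 h with detection reagent at ambient temperature.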
The depositor's hits bear a star; u = inconclusive; x = no result shown; ! = not active in a repeat. Rows were chosen to be rich in hits. Some 2.4% of all compounds tested hit in one or more screens of this group.

SMILES	D2 ag-1	D2 ag-2	D2 PAM-1	D2 antag	D2 PAM-2
COc1ccc(Cl)cc1NC(=O)C(C)N1CCN(C/C=C/c2ccccc2)CC1 (configuration not stated)	12	-2	-16	-11	-33
Cc1cc(C)n(CCCNC(=O)C(C)(C)Oc2ccc(Cl)cc2)n1	0	0	6	31*	-13
COc1ccc(N(C)C(=O)CCn2cnc3onc(-c4ccc(F)cc4)c3c2=O)c(OC)c1	0	x	5	x	x
Cc1ccc(/C=N/NC(=O)c2ccc(N(C)S(=O)(=O)c3ccccc3)cc2)cc1	0	1	-5	48*	-7
Cc1cccc(S(=O)Cc2ccc(C(=O)NC3CCN(Cc4ccccc4)CC3)o2)c1 (configuration not stated)	0	-7	-19	44*	-35
CCOC(=O)c1cc(C)[nH]c1C	0	-20	9	-9	-10
CCN(C(=O)C1CCN(S(=O)(=O)c2ccc3c(c2)oc(=O)n3C)CC1)c1cccc(C)c1	0	-3	4	39*	-1
CC(=O)c1ccc(OCC(O)CN2CCN(Cc3ccc4c(c3)OCO4)CC2)cc1 (configuration not stated)	2	-2	3	56*!	-6
Cc1cc(C(=O)O)ccc1N/C=C1\CCCC(C)C1=O (configuration not stated)	1	-3	-4	0	-25
OCCC1CN(Cc2ccc(F)cc2)CCN1CCCc1ccccc1 (configuration not stated)	1	-1	-17	-7	-4
CC1(C)CC(=O)c2cc(-c3nc(-c4ccc(Cl)cc4)cs3)c(=O)n(-c3cccc(F)c3)c2C1	1	x	-5	x	x
O=C(NC1CCCC1)c1ccc(CS(=O)(=O)Cc2ccccc2F)o1	0	2	-9	-6	-6
CC(C)CN1CCN(Cc2cccn2-c2ccccn2)CC1CCO (configuration not stated)	2	-3	8	9	-8
O=C(COC(=O)c1nsc(Cl)c1Cl)NC1CCCCC1	0	1	1	-17	-1
CC1CCCCN1C(=O)/C=C/c1ccccc1[N+](=O)[O-] (configuration not stated)	0	-5	14	30*	-3
COc1ccccc1-c1oc2ccccc2c1C#CC(C)(C)O	0	-2	-18	52*	-7
Cc1nc(NS(=O)(=O)c2ccccc2)sc1NC(=O)Nc1ccc(Cl)cc1	1	6	-16	-18	-3
O=[N+]([O-])c1ccc(NC2CCN(Cc3ccccc3)CC2)c([N+](=O)[O-])c1	0	12	-7	17	-4
Cc1ccc(NC(=S)Nc2ccc3[nH]c(=O)[nH]c3c2)cc1C	0	-8	11	-4	-15
CCN(CC)S(=O)(=O)c1cccc(NC(=O)COC(=O)C2COc3ccccc3O2)c1 (configuration not stated)	-1	1	-9	13	-12
N#C/C(=C1\C(=O)Nc2c(Cl)cc(Cl)cc21)c1nnc2n1CCCCC2	x	6	x	x	67*
COc1cc(/C=c2\s/c(=C(/C#N)C(=O)N3CCCC3)n(-c3ccccc3)c2=O)ccc1O	39*	-2	-1	8	-6
O=C1N=C(N2CCOCC2)S/C1=C\c1cccs1	-1	-1	-12	-7	-9
Cc1ccc(S(=O)(=O)N2CCOCC2)cc1NC(=O)CSc1ncccn1	2	-2	-13	9	3
O=C(CCNC(=O)N1CC(=O)Nc2ccccc21)Nc1ccc(Br)cc1F	0	-8	0	55*	-28
SMILES	D2 ag-1	D2 ag-2	D2 PAM-1	D2 antag	D2 PAM-2
Cc1cccc(NC(=O)CCNS(=O)(=O)c2ccc3c(c2)CCCC(=O)N3)c1C	2	x	1	x	x
CC(C)(C)c1ccc(OCC(=O)N/N=C/c2cc(Br)ccc2OC(=O)c2ccco2)cc1	1	-8	0	34*	-11
COc1ccc2oc(-c3ccc(C)c(NC(=O)COc4cc(C)cc(C)c4)c3)nc2c1	2	x	1	x	x
CC(C)(C)c1ccc(C(=O)N2CCC(c3noc(-c4ccc(S(=O)(=O)N5CCCC5)cc4)n3)CC2)cc1	x	x	6	x	x
O=C(NCC(c1cccnc1)N1CCOCC1)c1cccs1 (configuration not stated)	1	0	-2	34*	-1
CCc1ccccc1-n1c(-c2ccncc2)n[nH]c1=S	0	-2	9	70*	-16
COc1ccc(N(CC(=O)NCc2ccccc2Cl)S(=O)(=O)c2c(C)[nH]c(=O)[nH]c2=O)cc1	1	x	3	x	x
COCC(C)n1c(COc2ccccc2F)nnc1SCC(=O)c1c(N)n(C)c(=O)n(C)c1=O (configuration not stated)	1	-4	15	-7	-7

Assay outcomes from PubChem BioAssay.
